# BAZ2B inh: qHTS Assay for Inhibitors of BAZ2B. Bromodomain adjacent to zinc finger domain protein 2B (Homo sapiens), Q9UIF8. AlphaScreen BAZ2B-H3K14Ac peptide displacement. Potency, µM (series often up to 114 µM), without a hit: at the top dose activity change, negative = inhibition, usual class: inhibitors. hit rate 4.4% among 360,000. AID 504333, 2011; also: % is scaled to controls: 0 for no effect and ±100 for the full control effect; nearly all actives have a fitted effect of over 60% in size
#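 AlphaScreen displacement: compounds (up to 110uM) incubated 30 min at room temperature with a preformed 50 nM BAZ2B/50 nM biotinylated H3K14Ac peptide complex in PBS pH 7.4 with Tween-20. Donor and acceptor beads at 10 ug/mL final added, 20 min light-protected before reading.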
# 12-LOX inh: Primary qHTS assay for inhibitors of human arachidonate 12S-lipoxygenase (ALOX12): Round 2; hit rate 1.1% among 580,000; purified 12hLO, xylenol orange hydroperoxide absorbance; AID 1671190, 2021; Polyunsaturated fatty acid lipoxygenase ALOX12 (Homo sapiens), P18054; Potency, µM (doses to about 108 µM), inactives show at the top dose activity change, negative = inhibition, hits mostly inhibitors; also: % is scaled to controls: 0 for no effect and ±100 for the full control effect
#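 Hydroperoxide product was detected by ferrous iron/xylenol orange as the 573 to 405 nm absorbance ratio. Arachidonic acid at 40 uM (final) was turned over for 30 min at room temperature by 150 nM human 12hLO, pH 7.0 Hepes buffer, after 15 min compound preincubation.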
# JMJD2A Tudor inh: qHTS Assay for Inhibitors of JMJD2A-Tudor Domain; Lysine-specific demethylase 4A (Homo sapiens), O75164; AlphaScreen JMJD2A-Tudor / H3K4me3 peptide binding; Potency, µM (titrated, usually from 114 µM), for the others: top-dose activity change, negative = inhibition, most hits filed as inhibitors; hit rate 4.4% among 390,000; AID 504339, 2011; also: % is scaled to controls: 0 for no effect and ±100 for the full control effect; nearly all actives have a fitted effect of over 50% in size
# G9a inh: qHTS Assay for Inhibitors of Histone Lysine Methyltransferase G9a; Histone-lysine N-methyltransferase EHMT2 (Homo sapiens), Q96KQ7; G9a H3K9 monomethylation, AlphaScreen, 2 h; Potency, µM (series often up to 102 µM), for inactives: at the top dose activity, negative = inhibition, hits mostly inhibitors; hit rate 8.8% among 350,000; AID 504332, 2011; also: % is scaled to controls: 0 for no effect and ±100 for the full control effect; nearly all actives have a fitted effect of over 75% in size
#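 Using a bead-based AlphaScreen, monomethylated H3K9 product from 2 h room-temperature reactions (G9a 20 nM, peptide 500 nM, SAM 20 uM) was detected with 0.5 ug/mL rabbit anti-H3K9me1 antibody.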
# PLK1 PBD block: qHTS for Inhibitors of PLK1-PDB (polo-like kinase 1 - polo-box domain): Primary Screen. hit rate 2.8% among 360,000. Plk1 PBD binding of FITC phosphopeptide, fluorescence polarization. Potency, µM, inactives show max response, negative = inhibition, most hits filed as inhibitors; also: series mostly up to about 57 µM; % is scaled to controls: 0 for no effect and ±100 for the full control effect; nearly all actives have a fitted effect of over 65% in size
# Target sequence (P53350 whole entry, looked up, the tested form may be a part): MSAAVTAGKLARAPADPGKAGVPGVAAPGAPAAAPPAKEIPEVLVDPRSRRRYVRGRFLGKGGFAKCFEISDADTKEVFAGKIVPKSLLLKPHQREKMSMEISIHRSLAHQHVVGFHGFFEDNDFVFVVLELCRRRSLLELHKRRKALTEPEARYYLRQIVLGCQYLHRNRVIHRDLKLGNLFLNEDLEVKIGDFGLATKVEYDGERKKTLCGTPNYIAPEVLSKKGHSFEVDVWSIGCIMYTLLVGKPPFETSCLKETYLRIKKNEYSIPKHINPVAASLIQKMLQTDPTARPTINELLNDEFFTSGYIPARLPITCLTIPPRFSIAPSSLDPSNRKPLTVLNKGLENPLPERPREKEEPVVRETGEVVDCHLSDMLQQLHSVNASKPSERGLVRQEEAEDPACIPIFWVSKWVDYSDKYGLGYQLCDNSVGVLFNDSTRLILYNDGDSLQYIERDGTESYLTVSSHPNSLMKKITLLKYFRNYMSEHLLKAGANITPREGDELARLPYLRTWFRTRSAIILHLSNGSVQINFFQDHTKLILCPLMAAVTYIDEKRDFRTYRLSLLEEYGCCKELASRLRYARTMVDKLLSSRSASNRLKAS
# HP1b binding inh: HTS for Inhibitors of HP1-beta Chromodomain Interactions with Methylated Histone Tails. Chromobox protein homolog 1 (Homo sapiens), P83916. AlphaScreen HP1-beta / biotin-H3K9me3 peptide binding. Potency, µM (doses to about 114 µM), for the others: top-dose activity change, negative = inhibition, usual class: inhibitors. hit rate 0.56% among 390,000. AID 540317, 2011; also: nearly all actives have a fitted effect of over 70% in size
#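 HP1-beta protein (50 nM final) preincubated 30 min at room temperature with biotinylated H3(1-18)K9me3 peptide (50 nM) in PBS pH 7.4, 0.01% Tween-20, then compound added for 30 min. AlphaScreen streptavidin donor/nickel chelate acceptor beads (10 ug/mL final), 30 min dark, luminescence read.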
# * marks the source's active call; other numbers are inactive results; ? = inconclusive; nt = not tested or not shown; ! = repeats disagree; [ ] = another dose, or the depositor's remark. Most compounds without a hit are left out; they make up all but 9% or so of the library. Calls follow the shape of the dose curve; as a rule, active = well fitted curve in the direction sought with a large enough effect; inconclusive = small, poorly fitted or top-dose-only effect, or another doubt; inactive = no such curve, though single readings can be large; an effect the other way counts as inactive or inconclusive. Potency is read from the fitted curve at half-maximal effect.
SMILES,BAZ2B inh,12-LOX inh,JMJD2A Tudor inh,G9a inh,PLK1 PBD block,HP1b binding inh
C[C@@H]1CN(C(=O)c2nc3sccn3c2-c2nc3ccccc3n2C)C[C@H](C)O1,nt,9%,nt,nt,nt,nt
CC(=O)Nc1ccc(S(=O)(=O)N[C@@H](C)C(=O)N2CCN(C/C=C/c3ccccc3)CC2)cc1,9%,nt,-6%,-12%[2.33 µM],-6%,37%
Cc1cc(Cl)cc(C)c1OCCCCCn1ccnc1,32µM*,?,?,?,3%,20%
O=C(Nc1ccon1)c1nc[nH]c1C(=O)N1CCc2ccccc2C1,?,-2%,-17%,3%[0.501 µM],-5%,16%
Cc1ccc(C(=O)Nc2cccc(C(O)c3ccccc3)c2)cc1 (configuration not stated),nt,?,-8%,nt,2%,18%
CCC(CO)Oc1cc(NCc2ccc(F)cc2)c2ncn(C(C)C)c2c1 (configuration not stated),nt,?,56µM*,nt,0%,?
Cn1cc(Cl)c(-c2n[nH]c(=S)n2C2CCCCC2)n1,-19%,-18%,4.5µM*,?,-6%,17%
CCOc1cccc(-c2nc(C(=O)Nc3ccc(OC)cc3)cs2)c1,nt,23%,nt,nt,nt,nt
COc1ccc(C)cc1Nc1nc(-c2ccccc2O)nc2ccccc12,-27%,0%,-23%,-6%[2.33 µM],-8%,20%
Cc1cc(Cl)c(OCCCNCc2ccccc2)c(Br)c1,?,?,?,11µM*,-7%,-20%
CCCC12CN3CC(C)(CN(C1)C3c1ccco1)C2=O (configuration not stated),1%,-7%,56µM*,19%,19µM*,-2%
COc1cc(/C=C/C(=O)O)ccc1OCc1cnc(Cl)s1,-3%,?,-10%[11.4 µM],-41%,-6%,33%
CCOC(=O)c1ccc(NC(=S)NCCCn2ccnc2)cc1,56µM*,-13%,-26%,?,-7%,38%
C#CCOCCOCCOCCNc1nc(N2CCN(C(=O)CCCCCCCCCCNC(=O)Cn3cc(C[C@@H](C)O)nn3)CC2)nc(N2CCN(C(=O)CCCCCCCCCCNC(=O)[C@@H]([C@H](C)CC)n3cc(CCCCCN)nn3)CC2)n1,?,nt,56µM*,-3%[2.33 µM],1%,?
O=C(CCN1CCOCC1)c1ccc2c(c1)OCCO2,3%,41%,-11%,8.9µM*,?,27%
O=C1c2ccccc2NC(c2cccc(F)c2)N1Cc1ccccc1 (configuration not stated),16%,?,17%,16%,-9%,47%
O=C(CN1CCN(Cc2ccc(F)cc2)CC1)NCCc1ccccc1,7%,8%,-13%,1%[0.501 µM],-28%,-4%
Cc1ccc2[nH]c(=O)c(CCC(=O)N3CCN(CC(C)C)CC3)cc2c1,nt,-7%,nt,nt,nt,nt
COc1ccc(CS(=O)(=O)/C(Cl)=C(/Cl)C(=O)Nc2ccc(OC)nc2)cc1,-7%,nt,-21%,45µM*,?,27%
CC1Cc2ccccc2C(=O)N1 (configuration not stated),-4%,7%,-14%[11.4 µM],16%[59 µM],-28%,61%
CCOC(=O)c1c(NC(=O)C2COc3ccccc3O2)sc(C(C)=O)c1C (configuration not stated),4%,-28%,-14%,50µM*,?,-17%
CCOC(=O)C(NC(=O)c1ccccc1Cl)(Nc1sc2c(c1C(N)=O)CCC2)C(F)(F)F (configuration not stated),-1%,?,-20%,28µM*,?,17%
CC(=O)OC[C@H]1O[C@@H](O/N=C/C[C@@H]2C=C[C@H](OC(C)=O)[C@@H](COC(C)=O)O2)[C@H](OC(C)=O)[C@@H](OC(C)=O)[C@@H]1OC(C)=O,-12%,nt,nt,79µM*,nt,nt
COc1cccc(CNc2ccc3c(c2)ncn3C)c1OC,?,19%,?,38%[59 µM],-26%,-4%
CC(/C=C\c1cccnc1)=C/C(=O)O,50µM*!,0%,56µM*!,-27%[59 µM],-17%,-5%
SMILES,BAZ2B inh,12-LOX inh,JMJD2A Tudor inh,G9a inh,PLK1 PBD block,HP1b binding inh
CC(=O)Nc1ccc(SCC(=O)N(C)CC(=O)Nc2ccccc2Cl)cc1,nt,-18%,-18%,nt,7.5µM*,30%
Cc1cc(C(O)c2ncc(-c3ccccc3F)[nH]2)ccc1F (configuration not stated),nt,-4%,nt,nt,0%,nt
COc1cc(OC)c(/C=N/NC(N)=S)cc1Br,-1%,?,-5%,?,-2%,31%
CCOC(=O)c1c(-c2ccco2)csc1N,-13%,-1%,?,18µM*,?,?
COC(=O)C1=C(C)OC(N)=C(C#N)C1c1ccco1 (configuration not stated),2%,0%,-2%,-16%[59 µM],-6%,41%
CCN(CC)c1ccc(NC(=O)C2CCCN(S(=O)(=O)c3cnc[nH]3)C2)c(C)c1 (configuration not stated),-5%,4%,?,35µM*,?,-5%
COc1ccc(C(=O)N2CCN(C(=O)CC(C)C)CC2)cc1OC,0%,21%,-7%,?,-15%,13%
CCCn1c(CCC(=O)O)ccc1-c1ccccc1,-1%,-10%,35µM*,5%[59 µM],12µM*,?
N#CC(=C1CCCC1)c1nc(-c2ccccc2O)cs1,-32%,nt,-23%,35µM*,?,6%
N#Cc1c(-c2ccccc2)cc(C2CC2)nc1SCC(=O)c1cccs1,4%,0%,-1%,50%,0%,44%
Cc1c(C(=O)NNC(=O)c2csc(N3CCOCC3)n2)oc2ccccc12,-1%,1%,-19%,45%[12.7 µM],-2%,50%
CC1CCCN(CCC(=O)c2ccccc2)C1 (configuration not stated),nt,4%,1%,nt,13µM*,16%[57 µM]
Cc1cccc(-c2nc(C#N)c(NCc3ccccc3)o2)c1,nt,50µM*,nt,nt,nt,nt
CN(C)/C=C1\C(=O)ON=C1c1ccccc1,-2%,-4%,-8%,?,-7%,23%
CC(=O)NC(NC(=S)Nc1ccccc1Br)C(Cl)(Cl)Cl (configuration not stated),9%,?,-3%,28µM*,-22%,-4%
CC1(C)Oc2ccc3ccc(=O)oc3c2C[C@H]1O[C@@H]1O[C@H](CO)[C@@H](O)[C@H](O)[C@H]1O,nt,2%,-6%,nt,-5%,27%
CC12CC3(O)OC(O1)C1(COC(=O)c4ccccc4)[C@@H]3CC21O[C@@H]1O[C@H](CO)[C@@H](O)[C@H](O)[C@H]1O,nt,nt,nt,20%[59 µM],nt,nt
CCOc1ccc(OCC)c(NC(=O)CN2CCN(c3cccc(C)c3)C(C)C2)c1 (configuration not stated),50µM*,?,1.1µM*,?,0%,25µM*
COCCSc1ccccc1C(=O)Nc1cc(C)cc(C)c1,0%,?,1%,4.5µM*,-6%,52%
COc1cc2c3nnc(-c4ccccc4)c-3cn(Cc3ccccc3F)c2cc1OC,-2%,?,0%,12%[59 µM],21µM*,13%
CC1C(=O)N(Cc2cn(CCC3OCCO3)nn2)CCS(=O)(=O)N1Cc1ccc(-c2ccc(F)cc2)cc1 (configuration not stated),nt,-46%,nt,nt,5.3µM*,nt
COc1ccc(OCC(=O)Nc2ccc3c(c2)nc(CCN2CCOCC2)n3C)cc1,0%,-1%,-20%,56µM*,-6%,16%
